Laboratory results published in PubChem BioAssay (NCATS).
Inconclusive results are not listed. Entries that show only a call come without a potency. The source made the active and inactive calls. Unless noted, the call rests on the fitted dose curve; in most records, active means well fitted curve in the direction sought with a large enough effect; inconclusive means small, poorly fitted or top-dose-only effect, or another doubt; inactive means no such curve, though single readings can be large; an effect the other way counts as inactive or inconclusive.

Legend:
[1] = Cellular Toxicity (caspase-3) H-4-II-E (AID 663);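 further: cells exposed to compound for 16 hr before readout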
Summary of the method: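 Apoptosis induction is scored as increased luminescence from caspase 3/7 substrate cleavage in rat hepatoma H-4-II-E cells exposed to compound for 16 hr. Activity is scaled between DMSO and 100 uM tamoxifen.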

[2] = Cellular Toxicity (caspase-3) Hek293 (AID 664);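 further: cells exposed to compound for 16 h at 37 °C before readout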
Summary of the method: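 HEK293 cells were exposed to compounds in complete medium for 16 hr at 37 °C, then caspase-3/7 activity was read by Caspase-Glo 3/7 luminescence after 20 min at room temperature. Data normalized to DMSO and 100 uM tamoxifen; AC50 from Hill fits.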

[3] = Cellular Toxicity (caspase-3) N2a (AID 665);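 further: compound exposure lasted 16 h at 37 °C before readout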
Summary of the method: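 Mouse N2a neuroblastoma cells (1500/well) were treated with compounds for 16 h at 37 °C, then caspase-3/7 activity was read by Caspase-Glo luminescence after 1 h at room temperature. Data were normalized to DMSO and 10 uM staurosporine; AC50 from Hill fits.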

[4] = Cellular Toxicity (caspase-3) NIH 3T3 (AID 666);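 further: caspase signal read after 16 h compound exposure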
Summary of the method: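 Mouse NIH 3T3 fibroblasts (1000 cells/well) were treated with compound for 16 hr at 37°C in complete medium; caspase-3/7 activity was read by Caspase-Glo luminescence. Normalized to DMSO and 100 uM tamoxifen; AC50 from Hill fits.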

[5] = Cellular Toxicity (caspase-3) Renal Proximal Tubule (AID 667);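 further: cells exposed to compound for 16 hours at 37 °C before detection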
Summary of the method: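 Caspase 3/7 activation measured by luminescent aminoluciferin release in primary rat proximal tubule cells after 16 hr compound exposure at 37 °C. AC50 from Hill-fitted concentration-response, scaled between DMSO and 10 uM staurosporine.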

[6] = target: Cytochrome P450 3A4 (Homo sapiens) (UniProt P08684); test: qHTS Assay for Inhibitors and Substrates of Cytochrome P450 3A4 (AID 884); further: nearly all actives have a fitted effect of over 50% in size; further: potency means the concentration at half of the fitted maximal effect
Cytochrome P450 3A4 (Homo sapiens), sequence (P08684 whole entry, looked up): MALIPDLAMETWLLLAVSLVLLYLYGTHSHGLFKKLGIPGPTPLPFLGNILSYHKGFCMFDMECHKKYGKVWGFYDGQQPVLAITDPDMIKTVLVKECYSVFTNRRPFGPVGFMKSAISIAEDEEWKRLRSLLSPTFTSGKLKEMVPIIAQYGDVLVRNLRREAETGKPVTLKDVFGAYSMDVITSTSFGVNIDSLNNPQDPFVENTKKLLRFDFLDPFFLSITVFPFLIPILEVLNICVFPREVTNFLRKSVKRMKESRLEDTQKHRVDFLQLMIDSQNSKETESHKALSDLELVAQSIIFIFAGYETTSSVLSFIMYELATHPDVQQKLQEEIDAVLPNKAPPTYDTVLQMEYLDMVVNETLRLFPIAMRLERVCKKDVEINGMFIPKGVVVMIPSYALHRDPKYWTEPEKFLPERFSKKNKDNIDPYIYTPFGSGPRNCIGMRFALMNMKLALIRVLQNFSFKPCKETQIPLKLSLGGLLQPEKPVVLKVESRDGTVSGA
Summary of the method: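 20 nM human CYP3A4 with 25 uM Luciferin-PPXE (at KM) in 200 mM KPO4, preincubated 10 min with compound; NADPH regeneration started a 60 min RT reaction. Luciferin detected by luminescence, normalized to 57 uM ketoconazole as full inhibition.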

[7] = Cell Viability - LYMP2-001 (AID 921); further: series mostly up to about 92 µM; nearly all actives have a fitted effect of over 70% in size
Summary of the method: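 Cellular ATP loss read by luciferase luminescence after 24 h compound exposure at 37 C in complete medium. LYMP2-001 lymphoblastoid cells, 2500/well; qHTS concentration-response data fitted with Hill equation for AC50.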

[8] = MultiTox-Fluor Cytotoxicity Assay - LYMP1-001 - Dead Cells (AID 946)
Summary of the method: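 Seed 2500 LYMP1-001 cells/well, incubate 5 hr at 37 C; add compound, 16 hr at 37 C; add MultiTox-Fluor reagent, 60 min RT; read dead-cell fluorescence Ex/Em=485/520. Normalize to DMSO and 15 uM tetraoctylammonium bromide.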

[9] = MultiTox-Fluor Cytotoxicity Assay - LYMP1-001 - Live Cells (AID 947)
[10] = Cell Viability - LYMP1-002 - Assay at 16 hr (AID 948)
Summary of the method: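 ATP luminescence (CellTiter-Glo) was measured after 16 hr compound exposure at 37 C of 2500 lymphoblastoid LYMP1-002 cells per well. Concentration-response curves were fitted with the Hill equation to give AC50.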

[11] = MultiTox-Fluor Cytotoxicity Assay - LYMP1-002 - Live Cells (AID 955)
Summary of the method: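 Human lymphoblastoid LYMP1-002 cells, 2500/well in complete medium, rested 5 hr at 37 C, then exposed to compounds for 16 hr at 37 C. Live-cell protease cleavage of GF-AFC read by fluorescence (Ex/Em 405/510) after 60 min at room temperature; AC50 from Hill fits.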

[12] = MultiTox-Fluor Cytotoxicity Assay - LYMP1-002 - Dead Cells (AID 960); further: nearly all actives have a fitted effect of over 60% in size
Summary of the method: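 Human lymphoblastoid cells (LYMP1-002), 2500/well in complete medium, were exposed to compounds for 16 hr at 37 C. Dead-cell protease activity was read as bis-AAF-R110 fluorescence (Ex/Em 485/520), normalized to DMSO and 15 uM tetraoctylammonium bromide; AC50 from Hill fits.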

[13] = Confirmation and Secondary Assay for Modulators of Hemoglobin Beta Chain Splicing at IVS2 705 locus (AID 930);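 further: HeLa cells stably expressing the EGFP-705 splicing reporter; GFP fluorescence per well restored by corrected splicing of the IVS2-705 intron in EGFP; series mostly up to about 46 µM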
Summary of the method: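 First, HeLa EGFP-705 cells are seeded at 500/well in Optimem with 2% FCS and left overnight. Next, compound or DMSO is added for 2 days. Finally wells are laser-scanned and total peak GFP intensity scored.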

[14] = target: Cytochrome P450 3A4 (Homo sapiens) (UniProt P08684); test: qHTS Assay for Activators of Cytochrome P450 3A4 (AID 885); further: nearly all actives have a fitted effect of over 65% in size
Summary of the method: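 Steps: enzyme/substrate mix dispensed; compound added, 10 min RT; NADPH regeneration solution added, 60 min RT; luciferin detection buffer stops reaction; 20 min later luminescence measured.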

[15] = target: Cytochrome P450 2C9 (Homo sapiens) (UniProt P11712); test: qHTS Assay for Inhibitors and Substrates of Cytochrome P450 2C9 (AID 883); further: nearly all actives have a fitted effect of over 60% in size
Cytochrome P450 2C9 (Homo sapiens), sequence (P11712 whole entry, looked up): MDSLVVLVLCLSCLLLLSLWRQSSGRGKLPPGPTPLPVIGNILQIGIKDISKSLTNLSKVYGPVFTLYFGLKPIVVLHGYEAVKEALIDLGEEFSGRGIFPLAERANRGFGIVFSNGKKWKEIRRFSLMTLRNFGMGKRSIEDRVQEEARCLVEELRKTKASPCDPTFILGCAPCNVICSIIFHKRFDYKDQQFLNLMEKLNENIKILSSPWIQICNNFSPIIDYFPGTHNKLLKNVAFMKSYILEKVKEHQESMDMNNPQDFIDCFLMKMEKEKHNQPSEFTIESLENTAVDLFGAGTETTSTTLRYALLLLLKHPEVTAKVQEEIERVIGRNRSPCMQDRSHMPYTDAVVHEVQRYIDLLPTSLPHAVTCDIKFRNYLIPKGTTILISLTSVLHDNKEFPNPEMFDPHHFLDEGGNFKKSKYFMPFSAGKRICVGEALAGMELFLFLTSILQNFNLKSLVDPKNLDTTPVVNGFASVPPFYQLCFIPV
Summary of the method: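 Turnover of Luciferin-H (100uM, KM) by 10nM human CYP2C9 was measured over 60 min at 37C with NADPH regeneration; inhibitors and some substrates reduce luminescence. Data normalized to sulphaphenazole 57uM.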

[16] = target: Cytochrome P450 2C19 (Homo sapiens) (UniProt P33261); test: qHTS Assay for Inhibitors and Substrates of Cytochrome P450 2C19 (AID 899); details: recombinant CYP2C19, luciferin-H EGE luminescence; further: potency means the concentration at half of the fitted maximal effect; nearly all actives have a fitted effect of over 60% in size
Cytochrome P450 2C19 (Homo sapiens), sequence (P33261 whole entry, looked up): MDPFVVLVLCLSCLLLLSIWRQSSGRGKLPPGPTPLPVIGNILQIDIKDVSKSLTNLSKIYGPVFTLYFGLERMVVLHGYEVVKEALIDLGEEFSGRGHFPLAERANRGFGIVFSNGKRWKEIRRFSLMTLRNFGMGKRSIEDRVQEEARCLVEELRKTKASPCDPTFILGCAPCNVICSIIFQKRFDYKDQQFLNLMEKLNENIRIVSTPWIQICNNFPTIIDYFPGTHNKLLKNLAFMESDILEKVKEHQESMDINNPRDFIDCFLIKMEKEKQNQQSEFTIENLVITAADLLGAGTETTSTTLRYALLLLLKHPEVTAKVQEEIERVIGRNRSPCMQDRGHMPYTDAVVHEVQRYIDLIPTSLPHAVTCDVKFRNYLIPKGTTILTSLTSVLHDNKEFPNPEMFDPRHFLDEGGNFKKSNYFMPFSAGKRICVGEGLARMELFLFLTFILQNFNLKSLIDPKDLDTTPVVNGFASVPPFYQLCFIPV
Summary of the method: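 Reactions contain 5nM enzyme, 10uM Luciferin-H EGE (KM) and 50mM KPO4; compound preincubates 10 min at 37C, NADPH regeneration starts turnover for 60 min. Luminescence after detection reagent gives activity.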

[17] = Confirmation and Secondary Assay for Modulators of Hemoglobin Beta Chain Splicing at IVS2 654 locus (AID 910);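 further: HeLa cells stably carrying EGFP split by mutant beta-globin IVS2-654 intron; per-well total GFP intensity by laser scanning cytometry after 2-day treatment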
Summary of the method: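 Readout: per-well total peak green fluorescence (488 nm ex, 500–520 nm em) from objects 5–250 µm, reflecting correct splicing of an EGFP-654 reporter. Compounds were applied for 2 days at 37 °C to overnight-plated HeLa EGFP-654 cells; controls were DMSO and 500 nM IVS2-654 PNA.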

[18] = target: Guanine nucleotide-binding protein G(i) subunit alpha-1 (Homo sapiens) (UniProt P63096); test: qHTS Assay for Inhibitors of RGS12 GoLoco Motif Activity (Green Fluorophore) (AID 879);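 further: negative values mean loss of peptide binding seen as reduced polarization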
Guanine nucleotide-binding protein G(i) subunit alpha-1 (Homo sapiens), sequence (P63096 whole entry, looked up): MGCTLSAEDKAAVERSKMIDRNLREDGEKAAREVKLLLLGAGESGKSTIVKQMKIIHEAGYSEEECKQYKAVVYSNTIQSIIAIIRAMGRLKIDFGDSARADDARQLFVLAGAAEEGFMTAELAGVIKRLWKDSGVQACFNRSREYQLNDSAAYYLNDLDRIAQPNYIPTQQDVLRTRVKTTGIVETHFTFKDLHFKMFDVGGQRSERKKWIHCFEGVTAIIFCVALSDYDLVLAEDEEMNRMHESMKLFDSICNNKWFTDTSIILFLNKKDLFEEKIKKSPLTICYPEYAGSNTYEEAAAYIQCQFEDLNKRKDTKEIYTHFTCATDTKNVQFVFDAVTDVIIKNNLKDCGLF
Summary of the method: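 Fluorescence polarization assay: 50 nM Gαi1 with 10 nM FITC-labeled RGS12 GoLoco peptide in 10 mM Tris pH 7.5, 150 mM NaCl, 0.1 mM GDP, 0.05% NP40, 10 min at room temperature with compound.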

[19] = target: Pyruvate kinase (Leishmania mexicana) (UniProt Q27686); test: qHTS Validation Assay for Inhibitors of Leishmania Mexicana Pyruvate Kinase (AID 945)
Pyruvate kinase (Leishmania mexicana), sequence (Q27686 2-499 E452W): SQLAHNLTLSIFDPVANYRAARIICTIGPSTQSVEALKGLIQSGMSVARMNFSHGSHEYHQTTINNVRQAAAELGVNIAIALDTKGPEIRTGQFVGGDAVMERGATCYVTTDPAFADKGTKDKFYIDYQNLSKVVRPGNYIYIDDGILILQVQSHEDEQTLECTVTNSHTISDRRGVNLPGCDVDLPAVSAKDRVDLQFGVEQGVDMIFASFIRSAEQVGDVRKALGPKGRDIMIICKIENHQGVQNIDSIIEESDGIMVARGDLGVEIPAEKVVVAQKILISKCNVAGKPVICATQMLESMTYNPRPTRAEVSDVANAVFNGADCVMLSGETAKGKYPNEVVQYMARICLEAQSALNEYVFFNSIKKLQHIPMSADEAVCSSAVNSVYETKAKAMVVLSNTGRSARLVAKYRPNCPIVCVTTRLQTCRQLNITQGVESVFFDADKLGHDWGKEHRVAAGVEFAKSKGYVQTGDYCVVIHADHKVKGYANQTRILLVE
Summary of the method: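 qHTS eight-point titrations against 0.2 nM LmPYK (E451W) in imidazole buffer pH 7.2 with 0.5 mM PEP, 0.1 mM ADP; 1 h, room temperature. Readout: PKLight luminescence, normalized to neutral DMSO wells.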

[20] = target: Pyruvate kinase PKM (Homo sapiens) (UniProt P14618); test: qHTS Assay for Activators of Human Muscle Pyruvate Kinase (AID 954; active means well fitted curve in the direction sought with a large enough effect, not every such curve was filed as active)
Pyruvate kinase PKM (Homo sapiens), sequence (P14618 whole entry, looked up): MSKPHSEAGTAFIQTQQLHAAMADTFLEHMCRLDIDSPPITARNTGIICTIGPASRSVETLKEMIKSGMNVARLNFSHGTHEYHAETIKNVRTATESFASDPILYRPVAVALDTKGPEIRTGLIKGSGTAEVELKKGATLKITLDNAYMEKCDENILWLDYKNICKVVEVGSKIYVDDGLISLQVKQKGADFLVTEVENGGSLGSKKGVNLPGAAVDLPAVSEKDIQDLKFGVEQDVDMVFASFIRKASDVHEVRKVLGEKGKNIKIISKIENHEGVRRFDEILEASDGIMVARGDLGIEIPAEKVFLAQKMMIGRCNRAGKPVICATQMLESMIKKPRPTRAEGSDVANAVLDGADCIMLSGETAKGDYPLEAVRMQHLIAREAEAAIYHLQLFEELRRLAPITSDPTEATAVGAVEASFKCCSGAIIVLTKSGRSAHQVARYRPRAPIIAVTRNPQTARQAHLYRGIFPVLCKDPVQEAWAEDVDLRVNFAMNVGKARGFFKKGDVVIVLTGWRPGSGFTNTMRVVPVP
Summary of the method: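 Reaction: 0.1 nM purified PKM2 with 0.5 mM phosphoenolpyruvate and 0.1 mM ADP, room temperature, 1 h. Readout: luciferase-based ATP luminescence after stop reagent. Activators judged against a 0.3 nM enzyme column.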

## Cc1ccc(N)cc1O
[1]
  outcome: inactive
[2]
  outcome: inactive
[3]
  outcome: inactive
[4]
  outcome: inactive
[5]
  outcome: inactive
[6]
  Potency: inactive
[7]
  outcome: inactive
[8]
  outcome: inactive
[9]
  outcome: inactive
[10]
  outcome: inactive
[11]
  outcome: inactive
[12]
  outcome: inactive

## CC(C)C(N)C(=O)OCCOCn1cnc2c(=O)[nH]c(N)nc21 (stereo not given)
[6]
  Potency: inactive
[13]
  outcome: inactive

## Nc1nc2c(ncn2[C@@H]2O[C@H](CO)[C@@H](O)[C@H]2O)c(=O)[nH]1
[6]
  Potency: inactive

## Cc1ccccc1CN1C2=NCCN2C(=O)C2=C1CCN(Cc1ccccc1)C2
[14]
  activity change, positive = activation: -40.7% [at 11.4 µM] (inactive)

## COc1ccc2c(OC)c3ccoc3nc2c1OC
[15]
  outcome: inactive
[6]
  Potency: 12.6 µM (active)
[14]
  outcome: inactive
[16]
  Potency: 10 µM (active)

## CC(=O)c1cc2c(cc1O)OC(C)(C)C=C2
[14]
  outcome: inactive
[17]
  outcome: inactive
[13]
  outcome: inactive

## CC(C)[N+]1(C)C2CCC1CC(OC(=O)C(CO)c1ccccc1)C2 (stereo not given)
[17]
  outcome: inactive
[13]
  outcome: inactive

## COc1ccc(C[C@H](N)C(=O)N[C@@H]2[C@H](O)[C@H](n3cnc4c(N(C)C)ncnc43)O[C@@H]2CO)cc1
[14]
  outcome: inactive

## CC(=O)O[C@@H]1CC(C)=C2[C@H]1[C@H](C)CC[C@H]2/C=C(\C)C(=O)O
[1]
  outcome: inactive
[2]
  outcome: inactive
[3]
  outcome: inactive
[4]
  outcome: inactive
[5]
  outcome: inactive
[6]
  Potency: inactive
[7]
  outcome: inactive
[8]
  outcome: inactive
[9]
  outcome: inactive
[10]
  outcome: inactive
[11]
  outcome: inactive
[12]
  outcome: inactive

## Nc1ccccc1N
[1]
  outcome: inactive
[2]
  outcome: inactive
[3]
  outcome: inactive
[4]
  outcome: inactive
[5]
  outcome: inactive
[8]
  outcome: inactive
[10]
  outcome: inactive
[11]
  outcome: inactive
[12]
  outcome: inactive

## CC(=O)O[C@H]1C(=O)[C@@]2(C)[C@H]([C@H](OC(=O)c3ccccc3)[C@]3(O)C[C@H](OC(=O)[C@H](O)[C@@H](NC(=O)c4ccccc4)c4ccccc4)C(C)=C1C3(C)C)[C@]1(OC(C)=O)CO[C@@H]1C[C@@H]2O
[18]
  outcome: inactive
[19]
  outcome: inactive
[20]
  outcome: inactive
